Bioassay records deposited in PubChem by several laboratories.
p97 ATPase inh: blocks human p97 ATPase activity; P55072; recombinant p97 ATPase, Kinase-Glo ATP luminescence, 3 h; hit rate 0.42% among 220,000; inhibition, % at 8 µM; in the data active = inhibition above about 15%
Target sequence (P55072 whole entry, looked up): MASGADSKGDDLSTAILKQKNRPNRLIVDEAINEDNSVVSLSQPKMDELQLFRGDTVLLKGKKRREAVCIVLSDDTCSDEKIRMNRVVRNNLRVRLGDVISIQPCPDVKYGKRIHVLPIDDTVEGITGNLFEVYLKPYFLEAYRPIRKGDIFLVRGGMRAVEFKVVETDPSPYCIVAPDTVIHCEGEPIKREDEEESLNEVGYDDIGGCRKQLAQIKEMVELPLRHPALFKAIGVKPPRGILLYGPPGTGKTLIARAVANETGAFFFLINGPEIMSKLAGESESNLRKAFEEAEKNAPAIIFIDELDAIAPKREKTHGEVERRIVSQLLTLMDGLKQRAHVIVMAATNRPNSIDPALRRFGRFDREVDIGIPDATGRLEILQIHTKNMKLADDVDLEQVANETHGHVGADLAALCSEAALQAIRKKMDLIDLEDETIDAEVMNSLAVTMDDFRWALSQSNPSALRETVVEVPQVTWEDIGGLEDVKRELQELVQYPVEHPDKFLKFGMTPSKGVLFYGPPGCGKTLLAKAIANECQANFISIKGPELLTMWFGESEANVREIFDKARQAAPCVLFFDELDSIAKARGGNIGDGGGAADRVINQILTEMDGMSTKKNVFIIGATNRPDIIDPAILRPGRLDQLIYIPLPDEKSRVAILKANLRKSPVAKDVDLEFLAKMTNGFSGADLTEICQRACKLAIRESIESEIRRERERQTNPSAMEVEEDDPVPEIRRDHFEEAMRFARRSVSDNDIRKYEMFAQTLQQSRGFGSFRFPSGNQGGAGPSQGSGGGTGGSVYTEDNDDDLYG
HCT116 bCat-KO: beta-catenin-lacking colon tumor cell growth suppression; HCT116 beta-catenin knockout viability, CellTiter-Glo, 60 h; stronger effect = lower value; viability, % at 10 µM; hit rate 1.5% among 140,000; AID 818;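 active = viability at or under a set limit, the compound median less 4 SD, cut at about 6% in these data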
ROMK primary: modulates human ROMK potassium channel activity. B-score at 10 µM. P48048. hit rate 2% among 130,000. Tet-inducible ROMK, thallium flux fluorescence; actives lie on both sides;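 active = signal ratio slope over the read window, or its plate-corrected B-score, at least 3 SD from the plate mean, either direction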;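 note: B-score of the F/F0 ratio slope over 7 to 12 s after thallium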
PTEN del growth: PTEN-deleted cell growth suppression | HCT116 PTEN-null viability, CellTiter-Glo, 60 h; stronger effect = lower value | viability, % at 10 µM | hit rate 1.2% among 140,000;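 active = viability at or below a set limit, 4 SD under the median of all tested compounds, cut at about 3.7% in these data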;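 note: PTEN knockout HCT116 line with beta catenin targeted HCT116 as companion control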
L major viab: reduces viability of Leishmania major promastigotes | resazurin fluorescence viability | inhibition, % at 10 µM | hit rate 9% among 200,000 | AID 1063; in the data active = inhibition above about 50%;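 note: promastigotes grown with compound for 44 hours at 28 °C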
Insulin prom inh: TRM-6 insulin promoter activity inhibition; TRM-6 cells (human fetal islet line), insulin promoter-eGFP reporter, imaging; reporter expression induced with tamoxifen; inhibition, % at 2 µM; hit rate 0.9% among 130,000;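 active = inhibition above the mean plus 3 SD, with well images judged a real hit on visual review, cut at about 60% in these data, passing the limit was not always enough; inconclusive = inhibition over the cutoff but images rejected on review; inactive = inhibition not above the cutoff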
ROMK retest: human ROMK channel modulation, retest confirmation; ROMK thallium flux, fluorescence ratio; stronger effect = lower value; normalized thallium flux (F/F0 slope) at 10 µM; hit rate 54% among 3,000; shares compounds with ROMK primary;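 active = Flux at 10 µM at least 3 SD below or above vehicle control mean in one or both replicates; inconclusive = no clear call, values can overlap the other calls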
A number is an active result; 0 = inactive; ? = inconclusive; - = no result given. An excerpt weighted towards active compounds, which were near 10% of everything screened.

SMILES	p97 ATPase inh	HCT116 bCat-KO	ROMK primary	PTEN del growth	L major viab	Insulin prom inh	ROMK retest
Nc1nc(SCC(=O)Nc2cc(S(=O)(=O)N3CCOCC3)ccc2Cl)n[nH]1	0	-	0	-	0	-	-
Cc1nonc1NC(=O)OC1CCCCC1	0	0	-	0	0	0	-
COCCn1c(C)cc(C(=O)COC(=O)c2ccc(Br)o2)c1C	0	-	0	-	0	-	-
CC1(C)CC(=O)C2=C(C1)N(CCN1CCOCC1)C1=C(C(=O)CC(C)(C)C1)C2c1cccc(Cl)c1	0	0	-3	0	61	-	0.052
Cc1ccc(NNc2c(C)nc3ccccc3nc2=O)cc1	0	-	2.72	-	0	-	0.105
CC(OC(=O)c1ccccc1NCc1ccco1)C(=O)Nc1ncc(Cl)cc1Cl (centres undefined)	0	0	-	0	0	0	-
O=C(Nc1ccc(NC(=S)NC(=O)c2cccs2)cc1)c1ccccc1	0	0	0	0	0	0	-
C=CCOC(=O)C1C(=O)CC(C)(O)C(C(=O)OCC=C)C1c1ccc(OC)cc1 (centres undefined)	0	0	1.17	0	0	0	0
COc1ccc(C2=NOC(C(=O)NCc3ccco3)C2)cc1 (centres undefined)	0	0	3.89	0	0	0	?
COc1ccc(CNC(=O)N2CCN(c3ccc(F)cc3)CC2)cc1Cl	0	-	-3	-	0	-	0
COC(=O)/C=C1\C(=O)N(c2nc3ccccc3s2)C(=S)N1c1ccc(F)cc1	0	0	-2.76	0	0	0	0.0643
CN1C(=S)N(c2cccnc2)C(=O)/C1=C\c1ccc(N(C)C)cc1	0	-	-5.55	-	0	0	0.0415
CC(C)(C)n1ncc2c(=O)n(CC(=O)NCc3ccc(F)cc3)cnc21	0	0	3.91	0	0	-	0
O=C(COC(=O)c1ccc(O)cc1)NCCCc1ccccc1	0	-	0	-	0	0	-
COc1ccc(C(=O)NCc2ccc(S(N)(=O)=O)cc2)cc1[N+](=O)[O-]	0	-	-12.9	-	0	-	0
Cc1cc(NC(=O)CCC(=O)N(CC2CCCO2)C(C(=O)NC2CCCC2)c2ccccc2C)no1 (centres undefined)	0	-	-	-	0	0	-
CSc1nc2ccc(NS(=O)(=O)c3ccc(Cl)s3)cc2s1	0	0	-	0	0	0	-
COc1cc2c3c(c1)C(C)CC(C)(C)N3C(=O)C2=O (centres undefined)	0	-	3.4	-	0	0	0
COC(=O)[C@@]1(Cc2ccc(F)cc2)[C@H]2c3cc(C(=O)N(C)C)n(C[C@H](O)CO)c3C[C@H]2CN1C(=O)c1ccccc1	0	0	0	0	0	0	-
CC(C)C1C(C#N)=C(N)Oc2n[nH]c(-c3ccccc3)c21 (centres undefined)	0	0	-	0	0	0	-
CCOC(=O)N1CCN(C(=O)c2noc(C(C)C)c2[N+](=O)[O-])CC1	0	0	0	0	0	0	0
Cc1ccc(-n2cccc2/C=C2/C(=N)N3C(=NC2=O)SN=C3S(C)(=O)=O)cc1Cl	0	0	-	0	0	-	0
CCN(CC)CCCN(C(=O)c1ccco1)c1nc(-c2ccc(C)cc2)cs1	0	-	-3.48	-	71.7	-	0.0567
Cc1nnc(Sc2cc(NCCO)c([N+](=O)[O-])c3nonc23)s1	0	-	-7.2	-	0	0	0.0569
Nc1[nH]n(-c2ccccc2)c(=O)c1N=Nc1ccc2c(c1)OCO2	0	-	-	-	-	-	0
SMILES	p97 ATPase inh	HCT116 bCat-KO	ROMK primary	PTEN del growth	L major viab	Insulin prom inh	ROMK retest
CC(CC(=O)N1CCN(c2ccc(C(F)(F)F)cn2)CC1)n1ccnc1 (centres undefined)	0	-	0	-	0	-	-
CCOC(=O)C1=C(O)/C(=C/c2ccc(OCC(=O)O)c(OC)c2)SC1=Nc1ccc(OC)cc1	0	0	-	0	0	0	0
Cc1cc(=O)[nH]c(N/N=C/C(C)c2ccccc2)n1 (centres undefined)	0	-	-	-	-	-	-
Cn1cccc1-c1nc2ccccc2[nH]1	0	-	0	-	-	-	-
Cc1nnc(SCc2cc(=O)[nH]c(=S)[nH]2)s1	0	-	0	-	0	-	-
CN(c1ccc(OCC(=O)N2CCOCC2)cc1)S(=O)(=O)c1ccc(Cl)cc1	0	-	0	-	0	0	-
CC(CC(=O)O)Nc1ccccc1O (centres undefined)	0	-	0	-	0	-	0
N#CC(Cc1ccccc1OC(F)F)c1nc2ccccc2[nH]1 (centres undefined)	0	0	0	0	0	-	-
Cc1cc(C(=O)COc2ccc(F)cc2Br)c(C)n1C	0	-	-1.86	-	0	-	?
